This is an account of results in PubChem BioAssay.

Broadly, the inhibition is the drop in the measured response relative to a control, in per cent.

The source made the active and inactive calls.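 The calls were made as follows, unless noted: active = fluorescence slope higher than the sample average by over 3 SD (cut at about -0.22 in these data, passing the limit was not always enough); inactive = the rest.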

Assay [1] in a line: inhibitors of TNFa-induced NFkB p65 translocation, primary screen, imaging, HUVEC, MLSMR starter and 10KST1 sets (AID 438;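 active = inhibition above 20% together with a positive visual image hit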;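 also: compound added about 3h40 before a 20 min TNFalpha stimulation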;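 as to inhibition: signal is the nuclear over cytoplasmic p65 intensity ratio per well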). The conditions noted are these: HUVEC TNFa-induced p65 nuclear translocation; cell count: measured here: nuclei count (cytotoxicity indicator), at 2.08 µM; inhibition: at 2 µM, stronger effect = higher value, 0% TNFa-plus-vehicle, 100% no-TNFa wells.
Assay [2] in a line: inhibitors of mutant huntingtin aggregation, primary screen, imaging, exon1htt(103Q)mCFP cells, high-content imaging (AID 483;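 active = visual image review flags a hit and inhibition of aggregation exceeds 20%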;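 also: compound exposure lasted 3 days before fixation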;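 as to nuclei count: percent of the per-plate median nuclei count of sample wells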). The following applies: exon1htt(103Q)mCFP cell line, aggregate imaging, at 2 µM; inhibition of aggregation: stronger effect = higher value; nuclei count: measured here: cell count, toxicity.
The nature of assay [3]: inhibitors of E-selectin induction by TNFa, primary screen, imaging, HUVEC, immunofluorescence, MLSMR starter and 10KST1 sets (AID 487;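 active = visually confirmed hit in the image check and inhibition above 20%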;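 as to inhibition: signal is fraction of cell area covered by stained E-selectin grains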;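 as to nuclei count: 100% = median nuclei count of all wells on the same plate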). The following applies: HUVEC TNFalpha-induced E-selectin immunofluorescence imaging, at 2 µM; inhibition: stronger effect = higher value; nuclei count: measured here: cell number, toxicity.
Assay [4] addresses Voltage-gated potassium channel subunit beta-2 (Rattus norvegicus) (UniProt P62483). Put plainly: KvBeta enzyme negative modulators, primary screen, biochemical, NADPH fluorescence (AID 622).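 Also: slope of raw intensity against log time taken from 70 to 1610 s.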 The following applies: recombinant KvBeta, 4-cyanobenzaldehyde reduction, at 10 µM, stronger effect = higher value.
The target is the same in assay [5]. Put plainly: KvBeta positive modulators, primary screen, biochemical, NADPH fluorescence (AID 623;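 active = NADPH fluorescence slope more negative than the mean of all samples by about 3 SD, 99.7% confidence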;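 also: fluorescence intensity change per second fitted from 20 to 320 s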). The conditions noted are these: Recombinant KvBeta, NADPH fluorescence decrease slope, 10 min; at 10 µM; stronger effect = lower value.
Assay [6] has as its target Alpha-2C adrenergic receptor (Homo sapiens) (UniProt P18825). As to the kind of experiment: modulators of alpha2C/GIRK thallium flux, primary screen, cell-based, HEK293 alpha2C/GIRK1/2 (AID 624;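 active = fluorescence slope after compound addition differing from the mean of all screened samples at 99.7% confidence, in either direction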;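 also: slope of fluorescence ratio to pre-addition baseline per second over 15 to 24 s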). The following applies: thallium flux BTC fluorescence, at 10 µM, actives lie on both sides.
Assay [7] is described as follows: inhibitors of Sendai virus-induced IRF3 signaling, primary screen, TLR/RLR signaling modifier project, cell-based, Sendai virus stimulus, luciferase, 10K MLSCN set (AID 602276;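 active = inhibition at or above 50% at 10 µM; inactive = inhibition below 50%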;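 also: firefly luciferase from ISG56 promoter only with Renilla not read in this screen; 0% = Sendai virus plus DMSO and 100% = medium plus DMSO without virus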). The conditions noted are these: HEK293 RL24 IRF3 luciferase reporter, at 10 µM, stronger effect = higher value. For orientation: Reporter assays use an easily measured gene product as a stand-in for the process of interest.

Assay [8] is described as follows: inhibitors of poly I:C-induced TLR3 signaling, primary screen, cell-based, poly I:C stimulus, luciferase, 10K MLSCN set (AID 602277;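 active = inhibition of the reporter signal at or above 50%; inactive = inhibition below 50%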). The following applies: HEK293-TLR3 RL24 IRF3 luciferase reporter, at 10 µM, stronger effect = higher value.

Sequence of Alpha-2C adrenergic receptor (Homo sapiens) (P18825 whole entry, looked up): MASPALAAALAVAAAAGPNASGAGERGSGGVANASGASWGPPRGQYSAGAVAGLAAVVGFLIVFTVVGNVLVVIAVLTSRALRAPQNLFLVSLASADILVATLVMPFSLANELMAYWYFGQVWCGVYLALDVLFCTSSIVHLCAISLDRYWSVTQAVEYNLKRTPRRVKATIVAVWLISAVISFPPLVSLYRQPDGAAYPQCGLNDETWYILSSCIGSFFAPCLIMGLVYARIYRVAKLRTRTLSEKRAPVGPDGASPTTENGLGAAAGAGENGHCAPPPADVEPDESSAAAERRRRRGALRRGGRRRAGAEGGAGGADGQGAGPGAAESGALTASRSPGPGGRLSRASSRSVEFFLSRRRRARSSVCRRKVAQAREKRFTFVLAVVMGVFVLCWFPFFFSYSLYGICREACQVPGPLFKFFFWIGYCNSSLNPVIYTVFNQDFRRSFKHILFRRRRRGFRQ
Sequence of Voltage-gated potassium channel subunit beta-2 (Rattus norvegicus) (P62483 whole entry, looked up): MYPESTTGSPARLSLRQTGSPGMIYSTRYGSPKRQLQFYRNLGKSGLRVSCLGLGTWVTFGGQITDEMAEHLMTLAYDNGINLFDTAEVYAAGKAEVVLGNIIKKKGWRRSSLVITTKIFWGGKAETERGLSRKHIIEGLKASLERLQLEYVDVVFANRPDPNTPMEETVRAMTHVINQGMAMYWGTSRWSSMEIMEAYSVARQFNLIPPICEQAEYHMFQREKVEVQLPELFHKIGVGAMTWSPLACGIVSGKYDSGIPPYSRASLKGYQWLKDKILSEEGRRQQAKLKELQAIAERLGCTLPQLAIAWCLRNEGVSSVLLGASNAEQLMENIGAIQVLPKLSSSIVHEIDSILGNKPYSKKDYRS

As to `CCOC(=O)C1CCN(C(=O)C2(NC(=O)Nc3ccccc3Cl)CCCCC2)CC1`, the cell count in assay [1] came out at 568. The inhibition in assay [1] was -4.9% (inactive); in assay [3], -54.8% (inactive); in assay [7], 15% (inactive); in assay [8], 20.6% (inactive). Moreover, the inhibition of aggregation in assay [2] was -41.9% (inactive). The nuclei count in assay [2] was 107%; in assay [3], 105%. The fluorescence slope in assay [4] was -0.626 (inactive). Further, the NADPH fluorescence slope in assay [5] was 5.4e-06 (inactive). Further, in assay [6], the slope was 0.0059 (inactive).
With `CC(C)OC(=O)CSc1nnc(-c2ccccn2)n1-c1ccccc1`, the cell count in assay [1] is 306. In addition, the inhibition in assay [1] is 1.6% (inactive); in assay [3], -11.2% (inactive); in assay [7], 4.23% (inactive); in assay [8], 6.06% (inactive). The inhibition of aggregation in assay [2] is -8.2% (inactive). Further, the nuclei count in assay [2] amounted to 102%; in assay [3], 99.6%. Also, the fluorescence slope in assay [4] was -0.429 (inactive). Also, in assay [5], the NADPH fluorescence slope was -7.9e-05 (inactive). Further, the slope in assay [6] was 0.00479 (inactive).
Consider `Cn1cccc1Cc1nnc(SCC(=O)Nc2ccc(F)cc2F)n1-c1ccc(F)cc1`, for which the cell count in assay [1] is 664. For the same molecule, the inhibition in assay [1] is -5.5% (inactive); in assay [3], -12.3% (inactive); in assay [7], 10.4% (inactive); in assay [8], 32.3% (inactive). The inhibition of aggregation in assay [2] was -16.9% (inactive). In addition, the values for the nuclei count in assay [2] and in assay [3] were 93.7% and 99.4%, respectively. For the same molecule, the fluorescence slope in assay [4] was -0.546 (inactive). In addition, in assay [5], the NADPH fluorescence slope was -7.7e-05 (inactive). For the same molecule, in assay [6], the slope was 0.00521 (inactive).
Consider `CCOCCCNC(=O)CN1CCN(Cc2ccccc2C)C1=O`, for which, in assay [1], the cell count stood at 600. Moreover, the inhibition in assay [1] is -4.4% (inactive); in assay [3], -42% (inactive); in assay [7], -1.33% (inactive); in assay [8], 19.7% (inactive). Further, the inhibition of aggregation in assay [2] is -25.9% (inactive). Also, the nuclei count came out at 108% in assay [2] and 117% in assay [3]. Further, in assay [4], the fluorescence slope was -0.574 (inactive). Moreover, in assay [5], the NADPH fluorescence slope is -5.1e-05 (inactive). In assay [6], the slope was 0.00699 (inactive).
With `CCOC(=O)N1CCC(c2cc(=O)n3[nH]cc(C(=O)OC)c3n2)CC1`, in assay [1], the cell count was 534. In addition, the inhibition in assay [1] was 6.8% (inactive); in assay [3], 7.4% (inactive); in assay [7], 16.5% (inactive); in assay [8] it was 35.8% (inactive). Further, the inhibition of aggregation in assay [2] was -16.8% (inactive). Further, the values for the nuclei count in assay [2] and in assay [3] were 58.3% and 103%, respectively. In addition, in assay [4], the fluorescence slope was -0.541 (inactive). For the same molecule, the NADPH fluorescence slope in assay [5] was -1.8e-05 (inactive). In addition, the slope in assay [6] is 0.00674 (inactive).
In the case of `COc1ccc(C2CC(C(F)(F)F)n3ncc(C(=O)NCc4cccnc4)c3N2)cc1OC` (centres undefined), in assay [1], the cell count worked out at 313. Also, the inhibition in assay [1] is 0.3% (inactive); in assay [3], 8% (inactive); in assay [7], 5.88% (inactive); in assay [8], 20.9% (inactive). Also, the inhibition of aggregation in assay [2] is 8.9% (inactive). For the same molecule, the nuclei count amounted to 57.1% in assay [2] and 91.9% in assay [3]. Besides, the fluorescence slope in assay [4] was -0.388 (inactive). Besides, the NADPH fluorescence slope in assay [5] is -3.2e-05 (inactive). The slope in assay [6] is 0.00287 (inactive).
With `CN(C)C(=O)c1ccc(COc2ccccc2Br)o1`, in assay [1], the cell count was 730. The inhibition in assay [1] is -11% (inactive); in assay [3] it was -26.4% (inactive); in assay [7], -40.1% (inactive); in assay [8], -62.5% (inactive). The inhibition of aggregation in assay [2] is 27.2% (inactive). Further, the nuclei count in assay [2] amounted to 71.4%; in assay [3], 104%. Further, the fluorescence slope in assay [4] is -0.606 (inactive). Moreover, the NADPH fluorescence slope in assay [5] was -2.2e-05 (inactive). Also, the slope in assay [6] is 0.0062 (inactive).
Regarding `CN(CC(=O)O)S(=O)(=O)c1cc(Cl)ccc1Cl`, the cell count in assay [1] was 416. For the same molecule, the inhibition in assay [1] is 3.5% (inactive); in assay [3] it was -8.7% (inactive); in assay [7], -11.4% (inactive); in assay [8] it was -16.7% (inactive). The inhibition of aggregation in assay [2] was -0.4% (inactive). For the same molecule, the nuclei count in assay [2] is 111%; in assay [3], 101%. Also, in assay [4], the fluorescence slope was -0.437 (inactive). The NADPH fluorescence slope in assay [5] was -5e-05 (inactive). For the same molecule, the slope in assay [6] was 0.0044 (inactive).
As to `O=C(c1ccc(S(=O)(=O)N2CCOCC2)cc1)N(c1ccc(F)cc1)C1C=CS(=O)(=O)C1` (centres undefined), the cell count in assay [1] was 774. Also, the inhibition in assay [1] is -19.7% (inactive); in assay [3] it was -74.8% (inactive); in assay [7], 3.76% (inactive); in assay [8] it was 13.3% (inactive). Further, the inhibition of aggregation in assay [2] was 30.2% (inactive). For the same molecule, the values for the nuclei count in assay [2] and in assay [3] were 111% and 107%, respectively. Further, the fluorescence slope in assay [4] was -0.288 (inactive). Besides, the NADPH fluorescence slope in assay [5] was 1.6e-05 (inactive). For the same molecule, the slope in assay [6] is 0.0046 (inactive).
`CCC(C)(C)n1nnnc1C(c1cc2cc(OC)ccc2[nH]c1=O)N1CCc2ccccc21` (centres undefined): the cell count in assay [1] was 411. The inhibition is -18.4% (inactive) in assay [1], -14.8% (inactive) in assay [3], 14.9% (inactive) in assay [7] and 29.5% (inactive) in assay [8]. The inhibition of aggregation in assay [2] was 9.8% (inactive). Also, the nuclei count turned out to be 100% in assay [2] and 116% in assay [3]. For the same molecule, the fluorescence slope in assay [4] was -0.592 (inactive). Also, in assay [5], the NADPH fluorescence slope was -4.5e-05 (inactive). In addition, the slope in assay [6] is 0.0033 (inactive).
Turning to `O=C(NCc1ccc2c(c1)OCO2)c1cccc2c1C(=O)N(C1CCCCC1)C2`, the cell count in assay [1] worked out at 570. The inhibition is -5% (inactive) in assay [1], 3.2% (inactive) in assay [3], 8.65% (inactive) in assay [7] and 15.3% (inactive) in assay [8]. The inhibition of aggregation in assay [2] is -12.5% (inactive). Besides, the nuclei count in assay [2] amounted to 108%; in assay [3], 115%. Moreover, the fluorescence slope in assay [4] is -0.615 (inactive). The NADPH fluorescence slope in assay [5] was -1.7e-05 (inactive). In assay [6], the slope was 0.00632 (inactive).
Regarding `Cn1c(=O)cc(OCCCC(=O)Nc2ccc3c(c2)OCCO3)c2ccccc21`, the cell count in assay [1] turned out to be 361. Also, the inhibition in assay [1] was -3.3% (inactive); in assay [3] it was -8.1% (inactive); in assay [7], -5.46% (inactive); in assay [8], -1.3% (inactive). Further, the inhibition of aggregation in assay [2] is -4.7% (inactive). Besides, the nuclei count in assay [2] is 101%; in assay [3] it was 113%. For the same molecule, the fluorescence slope in assay [4] is -0.511 (inactive). In addition, the NADPH fluorescence slope in assay [5] was -1.4e-05 (inactive). Further, the slope in assay [6] was 0.00629 (inactive).
Consider `CCCCNc1cc(C)oc(=O)c1C(C)=O`, for which the cell count in assay [1] was 590. For the same molecule, the inhibition is 10.2% (inactive) in assay [1], -81% (inactive) in assay [3], -0.373% (inactive) in assay [7] and 22.9% (inactive) in assay [8]. Moreover, in assay [2], the inhibition of aggregation was 11.4% (inactive). In addition, the nuclei count in assay [2] is 97.3%; in assay [3], 123%. The fluorescence slope in assay [4] is -0.443 (inactive). Besides, the NADPH fluorescence slope in assay [5] is 2e-05 (inactive). The slope in assay [6] is 0.006 (inactive).
Take `CCOC(=O)c1sc(NC(=O)CSc2nnc(-c3ccc(OC)cc3)n2CCOC)nc1C`: the cell count in assay [1] was found to be 633. The inhibition was 12.1% (inactive) in assay [1], -89.1% (inactive) in assay [3], 13.8% (inactive) in assay [7] and 24.5% (inactive) in assay [8]. Further, the inhibition of aggregation in assay [2] was 12.9% (inactive). The nuclei count in assay [2] came out at 88.1%; in assay [3] it was 140%. Moreover, in assay [4], the fluorescence slope was -0.481 (inactive). Moreover, in assay [5], the NADPH fluorescence slope was 1.3e-05 (inactive). Also, in assay [6], the slope was 0.00672 (inactive).
